M1 ag parental: M1 agonist counterscreen hit in parental CHO-K1 cells. Fluo-8 calcium fluorescence; scaled to maximal ATP response, vehicle zero. activation, % at 3 µM. 360,000 tested, 0.48% active; in the data active = activation above about 15%;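 also: untransfected CHO-K1 host cells lacking M1 receptor as counterscreen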
M1 PAM parental: M1 PAM counterscreen hit in parental CHO-K1 cells; ATP EC20, Fluo-8 calcium fluorescence; 0% at ATP EC20, 100% at ATP max; activation, % at 3 µM; 360,000 tested, 0.02% active; AID 602247;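 active = activation above the run cutoff, the mean activation of all test compounds plus 3 SD, cut at about 40% in these data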;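 also: peak over basal fluorescence ratio in a 140 s read after ATP addition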
M1 ag: human M1 muscarinic receptor agonism; activation, % at 3 µM; P11229; 360,000 tested, 0.33% active; CHO-K1 hM1, Fluo-8 calcium fluorescence, agonist mode; 0% DMSO, 100% acetylcholine EC100;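 active = activation above the run's mean compound activation plus 3 SD, cut at about 16% in these data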;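 also: peak over basal fluorescence ratio within a 140 s kinetic read after compound addition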
Target sequence (P11229 whole entry, looked up): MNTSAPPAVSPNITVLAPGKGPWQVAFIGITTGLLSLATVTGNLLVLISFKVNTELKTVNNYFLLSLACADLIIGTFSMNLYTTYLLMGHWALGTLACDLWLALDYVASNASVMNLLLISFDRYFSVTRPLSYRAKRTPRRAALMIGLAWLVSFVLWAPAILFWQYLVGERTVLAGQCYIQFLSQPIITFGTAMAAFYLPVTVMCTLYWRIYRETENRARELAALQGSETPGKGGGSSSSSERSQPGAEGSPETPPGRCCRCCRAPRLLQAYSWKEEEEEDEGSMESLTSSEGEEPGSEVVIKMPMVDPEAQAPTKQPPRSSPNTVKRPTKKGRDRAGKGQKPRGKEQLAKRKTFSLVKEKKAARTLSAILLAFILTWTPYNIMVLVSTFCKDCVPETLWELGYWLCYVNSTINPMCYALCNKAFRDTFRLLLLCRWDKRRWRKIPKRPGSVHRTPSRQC
CHO-K1 Ca antag: M1 antagonist counterscreen hit in parental CHO-K1 cells | ATP-induced calcium, Fluo-8 fluorescence | inhibition, % at 3 µM | 360,000 tested, 0.6% active;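 active = inhibition above a per-plate cutoff, the plate's mean sample inhibition plus 3 SD, cut at about 24% in these data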;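 also: 0% = DMSO plus EC80 ATP and 100% = DMSO alone without ATP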
CHRM1 PAM: positive allosteric modulators of human M1 muscarinic receptor. P11229. CHO-K1 hM1, Fluo-8 calcium fluorescence, ACh EC20; 0% = ACh EC20, 100% = maximal ACh. activation, % at 3 µM. 360,000 tested, 0.088% active. AID 588819; in the data active = activation above about 19%, passing the limit was not always enough
M1 antag: antagonists of human M1 muscarinic receptor; CHO-K1 hM1, Fluo-8 calcium fluorescence, ACh EC80 antagonist; 360,000 tested, 1.3% active; inhibition, % at 3 µM; P11229;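 active = percent inhibition above its own plate's cutoff, namely the mean of that plate's compound wells plus 3 SD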;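 also: peak over basal fluorescence ratio during 140 s after agonist addition; 0% = ACh EC80 plus DMSO and 100% = DMSO alone without agonist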
The depositor's hits bear a star; ! = a repeat was not active. An excerpt weighted towards active compounds, which were near 2.3% of everything screened.

SMILES	M1 ag parental	M1 PAM parental	M1 ag	CHO-K1 Ca antag	CHRM1 PAM	M1 antag
Nc1ccc2cc3[nH]c4cc(N)ccc4c3nc2c1	33*	-14	36*	57*	-18	57*
CC(NS(=O)(=O)c1cccc(C(=O)NCc2ccncc2)c1)c1ccccc1 (stereo not drawn)	1	-5	-4	-13	3	1
CCCCCCCCCC[N+](C)(C)CC/C=C1/c2ccccc2Sc2ccc(Cl)cc21	0	0	-8	-16	-33	83*
COc1cccc(NC(=O)COC(=O)c2ccccc2C(=O)N2CCN(c3ccccc3)CC2)c1	5	-10	2	-11	-1	2
Cc1ccc(S(=O)(=O)CCC(=O)OCC(=O)c2c(N)n(CC(C)C)c(=O)n(C)c2=O)cc1	18*	-6	2	4	-12	23
O=c1c2cc(Cl)ccc2[nH]c(=S)n1Cc1cccs1	0	20	-9	-6	-1	0
O=C(Cc1csc(NC(=O)Nc2cccc(Cl)c2)n1)NCc1ccccn1	8	5	1	-2	-2	2
Clc1ccc(-c2noc(CN3CCCC3)n2)cc1	1	25	-4	-10	-3	-3
COc1ccc(C2=CC(=O)CCC2)cc1	0	13	-4	2	-6	11
CC1CN(C(=O)CCS(=O)(=O)c2ccccc2)CC(C)O1 (stereo not drawn)	0	10	4	-4	17	-7
C[C@@H](c1ccccc1)N1Cc2ccccc2Oc2cc(Br)ccc2S1(=O)=O	1	-11	-4	0	-3	4
CCn1c(SCC(=O)Nc2ccccc2)nnc1-c1cccs1	1	-5	0	3	10	-23
CCCCCCCCCCC[N+](C)(C)CC/C=C1/c2ccccc2Sc2ccc(Cl)cc21	3	3	-10	-14	-30	99*
COCC(=O)Nc1nc(-c2ccc([N+](=O)[O-])cc2)cs1	4	16	-3	-17	9	-10
COc1ccc(CC(=O)OCC(=O)Nc2ccc(N3CCOCC3)cc2)cc1	2	21	-3	-9	3	-2
O=C(COc1ccccc1Br)Nc1ccc(S(=O)(=O)N2CCCC2)cc1	6	4	-4	-13	-29	42*
COc1ccc(N2C(=O)[C@@H]3[C@H](C2=O)[C@H]2c4ccccc4C=CN2[C@@H]3C(=O)Nc2ccccc2)cc1	1	11	50*	-1	-8	10
Cc1ccc(S(=O)(=O)NN=CC2(c3ccccc3)CC2)cc1	0	42*	-3	-5	6	-20
CN(C)S(=O)(=O)c1ccc(C(=O)NCc2nnc(SCC(=O)NCc3ccco3)o2)cc1	1	7	-5	-3	10	-10
Cc1c(C(=O)NCc2ccc(Cl)c(Cl)c2)sc(=O)n1Cc1ccc(S(=O)(=O)N(C)C)cc1	7	9	-1	-5	-10	13
Cc1cc(/C=N/n2cnnc2)c(C)n1-c1ccc(OCc2ccc(Cl)cc2Cl)cc1	8	-4	-1	43*	-15	37
COc1ccccc1NC(=O)c1cc2cc(Br)ccc2cc1O	15*	-9	-3	29*	-16	32
Cc1cnc(NC(=O)CSc2ncc(-c3ccccc3)n2Cc2ccco2)s1	11	10	21*	4	-6	22
Cn1c(=O)c([N+](=O)[O-])c(NCCCn2ccnc2)c2ccccc21	15*	13	1	0	4	-4
CCc1nn(C(C)C(=O)NCCN2CCN(c3cccc(C)c3C)CC2)c(=O)c2cc3occc3n12 (stereo not drawn)	2	25	-2	-2	6	-13
SMILES	M1 ag parental	M1 PAM parental	M1 ag	CHO-K1 Ca antag	CHRM1 PAM	M1 antag
Cc1ccc(Cn2c(=O)c3ccccc3n3nc(C)cc23)cc1	0	-7	-2	-5	-1	10
CC1SC(c2ccccc2)N(CC(O)c2ccc([N+](=O)[O-])cc2)C1=O (stereo not drawn)	0	-13	-7	25*	3	-5
O=C(Nc1ccc2snnc2c1)Nc1cccc2ccccc12	8	4	17*	29*	-7	-9
O=C(NN1C(=O)NC2(CCCCC2)C1=O)c1cc2cc(Cl)ccc2o1	0	7	-3	-19	7	-9
CCN1CCC2(CC1)N=C(c1ccc(F)cc1)C(=S)N2	4	11	-8	-8	-22	39*
S=C(NCc1cccs1)Nc1cccc(Cl)c1	8	-12	-2	-4	-17	18
S=C(Nc1ccc(Br)cc1Cl)Nn1cnnc1	1	14	-2	-3	11	-12
OC(CC#CCN1CCCCC1)(c1ccccc1)c1ccccc1	2	13	-7	-8	-29	97*
COc1ccccc1CCNC(=O)C(=O)NCC1OCCN1S(=O)(=O)c1ccc(C)cc1 (stereo not drawn)	2	15	-5	-7	0	-7
CCN(Cc1ccccc1)Cc1ccc(OCc2ccccc2)cc1	0	-4	-9	13	-24	35*
Cc1cc(C)c(S(=O)(=O)N2CCCC(C(=O)NCc3cccnc3)C2)c(C)c1 (stereo not drawn)	7	3	-4	-7	-16	34*
Cc1ccccc1S(=O)(=O)N(C)C[C@@H]1OCc2ccccc2-c2c(n(C)c3ccccc23)C(=O)N([C@H](C)CO)C[C@@H]1C	0	-12	5	19	9	-12
CSc1ccccc1OCc1cc(C(=O)N2CCC(c3ccncc3)CC2)no1	11	-5	-2	16	-16	41*
Cn1c(CC(=O)Nc2ccccc2F)nnc1SCC(=O)N1CCOCC1	1	9	2	-1	8	-8
COCC(C)NC(=O)c1ccc(CN2CCc3ccccc3C2)cc1 (stereo not drawn)	0	-4	-9	16	-25	65*
Cc1ccc(CN2CC(N3CC=CC3)CS2(=O)=O)cc1 (stereo not drawn)	0	-3	7	21	8	5
Cc1ccc2c(c1)/C(=N/OS(=O)(=O)c1ccccc1)CCS2	0	19	-3	-10	6	0

Screening data (PubChem)
